# Screening results (PubChem)
# KB-V1 cytotox: kills drug-selected multidrug resistant KB-V1 cells. actives 3.4% (n = 400,000). KB-V1 MDR cells viability, CellTiter-Glo, 72 h. Potency, µM (titrated, usually from 46.1 µM), most hits filed as cytotoxic. AID 1347076; note: % is set by controls: 0 for no effect and ±100 for the full control effect; nearly all actives have a fitted effect of over 60% in size
#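 Cytotoxicity toward P-gp-expressing KB-V1 cells was determined as loss of CellTiter-Glo luminescence after 72 h at 37 degrees C. Compounds were tested in quantitative HTS format across a concentration range, with curves fitted to normalized data.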
# HT1080 IDH1KD tx: HT-1080 IDH1 knockdown cell toxicity (counter line). HT-1080 IDH1 knockdown viability, ATP luminescence, 48 h. Potency, µM (titrated, usually from 46.1 µM), without a hit: at the top dose activity, negative = toxicity, actives largely listed as cytotoxic. actives 2% (n = 360,000). AID 686971;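 note: 0% = DMSO wells and -100% = cell-free medium wells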
#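 After a 2 h attachment period, IDH1KD HT-1080 cells took pin-transferred compound for 48 h at 37 °C; ATP-based luminescence after 10 min room-temperature reagent incubation reported viability.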
# ATXN2 expr inh: reduces ATXN2 reporter expression in HEK-293 cells | HEK-293 ATXN2-luciferase reporter, luminescence, 24 h | Potency, µM (doses to about 57 µM), for inactives: at the top dose activity change, negative = inhibition, hits mostly inhibitors | actives 0.72% (n = 360,000) | AID 1745845; note: % is set by controls: 0 for no effect and ±100 for the full control effect; nearly all actives have a fitted effect of over 55% in size
#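 qHTS (up to 57 uM final) was run with 24 h compound exposure of reporter cells at 37 °C. Each well was multiplexed: SteadyGlo luminescence measured ATXN2-luciferase expression after a fluorogenic Gly-Phe-AFC viability readout (25 uM final).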
# HT1080NT lethal: kills 2HG-producing HT-1080-NT fibrosarcoma cells. HT-1080-NT fibrosarcoma viability, CellTiter-Glo ATP luminescence, 48 h. Potency, µM (series often up to 46.1 µM), for the others: at the top dose activity, negative = less viability, usual class: cytotoxic. actives 1.6% (n = 360,000);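 note: NT is the 2HG producing partner of a matched IDH1 knockdown line; 0% = DMSO-treated cells and -100% = media-only wells without cells; nearly all actives have a fitted effect of over 55% in size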
#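 Luminescent CellTiter-Glo readout after 48 hours of compound exposure at 37 degrees C defined viability of HT-1080-NT cells. Activity was normalized to DMSO wells and cell-free media wells; concentration-response curves were fitted and assigned curve classes.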
# S2 tox: cell viability loss in ATXN counter-screen; S2 cells (HEK-293 line with an ATXN2-luciferase reporter) viability, CellTiter-Fluor protease fluorescence, 24 h; Potency, µM (top dose mostly 56.7 µM), usual class: cytotoxic; actives 0.49% (n = 400,000); AID 651635; note: nearly all actives have a fitted effect of over 40% in size
# KB-3-1 tox: kills parental KB-3-1 adenocarcinoma cells; KB-3-1 viability, CellTiter-Glo ATP luminescence, 72 h; Potency, µM (series often up to 46.1 µM), usual class: cytotoxic; actives 1.4% (n = 400,000); note: % is set by controls: 0 for no effect and ±100 for the full control effect; nearly all actives have a fitted effect of over 60% in size
#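 KB-3-1 cells, DMEM (no phenol red) + 10% FBS; compound by pin transfer, 72 h, 37 °C. Readout: CellTiter-Glo luminescence after 10 min. Data normalized, curve-fitted.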
# * marks the source's active call; other numbers are inactive results; i = inactive; ? = inconclusive; . = no result given; ! = not confirmed by another sample. A selection: hits, their analogues and other compounds. The true share with any hit is near 6.2%. Calls come from the whole dose curve; as a rule, active = well fitted curve in the direction sought with a large enough effect; inconclusive = small, poorly fitted or top-dose-only effect, or another doubt; inactive = no such curve, though single readings can be large; an effect the other way counts as inactive or inconclusive. Potency is the fitted concentration of half-maximal effect.
SMILES,KB-V1 cytotox,HT1080 IDH1KD tx,ATXN2 expr inh,HT1080NT lethal,S2 tox,KB-3-1 tox
CCn1c(C)c(/C=N/Nc2nc3ccccc3s2)c2ccccc21,i,8.91µM*,24.3%,3.55µM*,i,i
C(=Nc1cnc2ccccc2c1)c1ccncc1,i,.,.,.,.,?
COc1ccc(CCNC(=O)c2cccc(S(=O)(=O)N3CCCCC3)c2)cc1,i,-7.9%,-11.3%,-6.2%,i,i
C=CCc1c(C)nc(-c2ccccc2)nc1Nc1ccc(O)cc1,13µM*,?,?,?,?,20.6µM*
S=C(Nc1ccccc1)N1CCn2c1nc1ccccc12,i,?,-6.3%,1.41µM*,i,i
CCN(CC)C(=O)Cn1c(=O)n(-c2ccc(Cl)cc2)c(=O)c2c3c(sc21)CCC3,i,.,9.6%,.,i,i
Cc1ccc(CN2CCc3nnc(C(NC(=O)c4ccoc4)C(C)C)n3CC2)cc1C (stereo not given),.,.,.,.,i,.
FC(F)(F)c1cccc(Sc2nc(-c3ccccc3)nnc2C(F)(F)F)c1,?,?,?,?,28.2µM*,20.6µM*
CC(N)c1csc(Nc2cc(Oc3ccccc3)ncn2)n1 (stereo not given),i,-22.5%,2.2%,?,i,i
CC(=O)c1cccc(NC(=O)C2Cc3c(-c4ccco4)ccnc3O2)c1 (stereo not given),4.61µM*,-28.1%,?,-14.9%,i,?
O=C(NC(NC(=S)Nc1c(Cl)cc(Cl)cc1Cl)C(Cl)(Cl)Cl)OCc1ccccc1 (stereo not given),11.6µM*,?,-18.1%,?,i,?
O=C(Nc1cc(OC(=O)C(F)(F)F)c2nonc2c1OC(=O)C(F)(F)F)C(F)(F)F,i,.,.,.,.,?
CNCc1c(OCc2ccccc2)ccc2ccccc12,i,?,-28.9%,-16.4%,i,i
NC(Cc1ccc(Cl)cc1)c1csc(NC(=O)Nc2ccccc2-c2ccccc2)n1 (stereo not given),?,?,?,?,i,?
O=C(/C=C/c1ccc(N2CCCCC2)c([N+](=O)[O-])c1)c1ccc(O)cc1,?,18.4µM*,9.7%,18.4µM*,?,?
O=C(CCl)Nc1cccc(S(=O)(=O)NC2=NCCC2)c1,i,16.4µM*,.,18.4µM*,.,18.4µM*
C=CCN1C(=O)C(CC(=O)Nc2ccc(OC)cc2)N(Cc2ccco2)C1=S (stereo not given),20.6µM*,-3.8%,-0.5%,-3.0%,i,i
CCC(=O)N1c2ccccc2CC1C(=O)NCCc1cc(OC)c(OC)c(OC)c1 (stereo not given),i,.,-5.9%,.,i,i
COc1ccccc1CNc1nc(NCC2CC2)nc2ccsc12,i,14.6µM*,?,?,.,?
Cn1c(C(=O)NCc2ccc3c(c2)OCO3)cc2sccc21,16.4µM*,-29.3%,6.7%,-28.0%,i,i
O=C(C[C@H]1C(=O)N(c2ccccc2)C[C@@H]1Cc1ccccc1)Nc1ccccc1,9.2µM*!,6.5%,11.6%,10.9%,i,23.1µM*!
Cc1ccc(S(=O)(=O)N2CCCC2c2nc3ccccc3s2)cc1 (stereo not given),20.6µM*,-5.3%,-26.1%,10.8%,i,i
COc1ccccc1-c1noc(-c2ccc(NCC3CCCO3)c([N+](=O)[O-])c2)n1 (stereo not given),i,.,40.4%,.,i,i
CCCCn1c(SCC(=O)Nc2nnc(CC)s2)nc2c1c(=O)n(C)c(=O)n2C,20.6µM*,2.82µM*,0.0%,?,i,i
CCCc1cc(=O)[nH]c(SCC(=O)Nc2cc(S(=O)(=O)N3CCCCC3)ccc2Cl)n1,?,14.6µM*,-5.7%,6.51µM*,i,8.2µM*
SMILES,KB-V1 cytotox,HT1080 IDH1KD tx,ATXN2 expr inh,HT1080NT lethal,S2 tox,KB-3-1 tox
CCCCNC(=O)CSc1nc2ccc(N3CCOCC3)cc2c(=O)n1CCc1ccccc1,0.581µM*,5.5%,-4.6%,1.2%,i,i
CCCCOc1ccc(S(=O)(=O)Nc2ccc(-c3ccc(N4CCC(C)CC4)nn3)cc2)cc1,i,.,35.7%,.,i,i
Nn1c(Cc2cccc3ccccc23)nnc1SCc1ccccc1,16.4µM*,2.8%,1.8%,6.3%,i,i
Cc1ccccc1C(=O)N1CCN(c2ccc(NC(=O)c3ccco3)cc2Cl)CC1,?,?,31.6µM*,?,?,i
Cc1cccc(OCC(=O)Nc2ccc(OCc3cc(=O)n4cc(C)ccc4n3)cc2)c1,?,.,.,.,.,i
COCc1c(C#N)c(NCCc2ccc(F)cc2)nc(C)c1[N+](=O)[O-],5.17µM*,3.7%,-17.0%,2.4%,i,?
CCOC(=O)C1=C(C)NC(=O)NC1c1ccc(-c2ccc(F)cc2)o1 (stereo not given),?,-15.0%,-24.7%,-2.1%,i,i
Cc1cccc(-n2ncc3c(N4CCOCC4)ncnc32)c1,?,-3.3%,10µM*,-18.0%,i,i
Cc1cccc2c(/C=C/c3ccc(N(C)C)cc3)ccnc12,i,.,.,.,.,i
COc1cc(Cn2c(=O)sc3ccccc32)ccc1OCCC(C)C,i,.,10.0%,.,i,i
COc1ccc(NC(=O)CSC2=C(C#N)C(c3ccco3)C3=C(CCCC3=O)N2)c(OC)c1 (stereo not given),i,11.0%,5.5%,2.9%,i,i
COC(=O)c1c(NC(=O)/C=C/c2ccc3c(c2)OCO3)sc(C)c1C,i,-3.0%,-16.9%,-17.7%,i,i
Cc1cccc(/C=N\NC(=O)c2ccc(Cl)cc2)c1O,?,3.26µM*,?,?,i,?
Cc1cc(C(=O)N2CCc3ccccc32)n(-c2ccccc2)n1,?,?,-20.6%,?,?,10.3µM*
COc1ccc(-c2cn(Cc3cccc(OC)c3)nn2)cc1,10.3µM*!,12.5%,24.9%,10.1%,i,?
